# Screening data from PubChem.
# Compounds with a hit are over-represented: about 11% of the library has one in this group of screens.
# ALDH1A1 inh: ALDH1A1 (human) enzyme inhibition. P00352. Purified ALDH1A1, NADH fluorescence, propionaldehyde substrate. Potency, µM (titrated, usually from 75.3 µM), hits mostly inhibitors. 220,000 compounds, 7.3% hits
# Target sequence (P00352 whole entry, looked up): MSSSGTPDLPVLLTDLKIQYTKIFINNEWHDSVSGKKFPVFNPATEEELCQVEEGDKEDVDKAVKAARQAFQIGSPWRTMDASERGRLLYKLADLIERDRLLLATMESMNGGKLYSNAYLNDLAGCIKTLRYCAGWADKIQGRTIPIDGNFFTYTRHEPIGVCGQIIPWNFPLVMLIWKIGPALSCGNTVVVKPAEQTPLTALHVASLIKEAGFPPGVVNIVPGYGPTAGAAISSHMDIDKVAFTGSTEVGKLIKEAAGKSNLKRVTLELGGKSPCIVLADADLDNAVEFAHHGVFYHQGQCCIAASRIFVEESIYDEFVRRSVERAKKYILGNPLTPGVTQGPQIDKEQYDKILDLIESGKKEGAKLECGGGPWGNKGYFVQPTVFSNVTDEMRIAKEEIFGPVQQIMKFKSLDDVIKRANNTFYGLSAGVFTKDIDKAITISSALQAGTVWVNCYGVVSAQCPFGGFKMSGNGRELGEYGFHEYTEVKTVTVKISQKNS
# HPGD block: HPGD (human) dehydrogenase inhibition; AID 894; Potency, µM, most hits filed as inhibitors; P15428; purified HPGD, NADH fluorescence kinetic, PGE2 substrate; 150,000 compounds, 4.3% hits
#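 NADH formation kinetics: reaction with 30 uM PGE2 and 1 mM NAD+ (final), 20 nM enzyme, Tris-HCl pH 8 with Tween 20, after 15 min compound preincubation at room temperature. Fluorescence change, last versus first of five reads.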
# JMJD2E inh: inhibitors of human JMJD2E histone demethylase; Potency, µM (series often up to 57.1 µM), actives largely listed as inhibitors; JMJD2E catalytic domain, FDH-coupled NADH fluorescence (FDH is formaldehyde dehydrogenase); 230,000 compounds, 1.6% hits; B2RXH2; AID 2147; note: nearly all actives have a fitted effect of over 50% in size
# PNC assembly inh: inhibitors of perinucleolar compartment assembly; PC3M PTB-GFP, PNC prevalence imaging, 16 h; hits give low values; activity change (PNC), negative = inhibition, % at 10 µM; 140,000 compounds, 3.1% hits; AID 2417;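 active = readout at or below -70, meaning at least 70% loss of cells showing the perinucleolar compartment, a nuclear body marking cancer cells; inconclusive = readout between -30 and a set limit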
#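 Compounds are pinned in duplicate onto adhered PC3M cells stably expressing GFP-tagged PTB and incubated 16 h at 37 C. Cells are then fixed, nuclei stained with Hoechst, and PNC-positive cells counted.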
# A number is an active result; – = inactive; ? = inconclusive; · = not tested or not shown; [ ] = remark or other dose. Unless noted, calls come from the whole dose curve; as a rule, active = well fitted inhibition curve with a large enough effect (not every such curve was filed as active); inconclusive = small, poorly fitted or top-dose-only effect, or another doubt; inactive = no such curve, though single readings can be large or run the other way.
SMILES,ALDH1A1 inh,HPGD block,JMJD2E inh,PNC assembly inh
CN1C(C(=O)NCc2cccc(Br)c2)CC2Cn3c(nc4cc5ccccc5cc43)C21 (stereo unspecified),·,·,–,·
Cc1csc2nc(CSc3nc4ccccc4o3)c(Br)n12,22µM,14µM,–,–
Cc1cc(C(=O)Nc2cccc(C(=O)O)c2)c(C)o1,–,–,–,–
COc1ccc(N2C(=O)CC(N3CCCC4CCCCC43)C2=O)cc1 (stereo unspecified),8.9µM,–,–,–
COc1ccc(C(=O)N/N=C/c2ccc(OC)c(CSc3ccccn3)c2)cc1,?,32µM,?,–
O=C(O)c1ccccc1-n1ncc2c1/C(=C/c1ccc(Cl)cc1)CC2,22µM,·,?,·
Cc1ccc(O)c(-c2cc(C(F)(F)C(F)F)[nH]n2)c1,–,16µM,–,–
Clc1ccc(-c2nnc(CSc3nnc(-c4cccs4)n3Cc3ccccc3)o2)cc1,–,–,–,–
NC(N)=NC(N)=Nc1ccc(S(=O)(=O)O)cc1,–[13.5 µM],–,·,·
Oc1ccc(-c2cn3c(n2)SCC3)cc1,–,–,–,–
CN(C)/C=C/c1c([N+](=O)[O-])c2ccc(O)cc2n1-c1ccccc1,–,·,?,·
Clc1ccc(CSc2ncnc3c2ncn3[C@@H]2CCCCO2)cc1,–[13.5 µM],–,·,·
COc1ccc(NCc2nnc(SCc3ccc(Cl)cc3)n2-c2ccccc2)cc1,–,–,–,–
CCOC(=O)c1cnc(SC)nc1Sc1cc(Cl)ccc1Cl,?,7.1µM,–,–
Cc1cc(-c2nn(-c3ccccc3F)cc2CNCCc2cnc[nH]2)c(C)s1,14µM,·,–,·
CC(Sc1nnc(Nc2ccccc2)s1)C(=O)Nc1nc(-c2ccccc2)cs1 (stereo unspecified),–,·,–,·
CCOC(=O)N1CCN(C(=O)CCl)CC1,0.562µM,·,–,·
CCCCCCCCC#CCC#CCC#CCCCC(=O)O,–,–,–,·
CN(C(=O)COC(=O)c1ccc2c(c1)NC(=O)CS2)C1CCS(=O)(=O)C1 (stereo unspecified),–,–,–,–
CCCN1C(=S)SC(C)(C)C1/[N+]([O-])=C/c1ccc(S(=O)(=O)NC)cc1 (stereo unspecified),–,·,?,·
CC1(C)Oc2ccc(NC(=O)C3COc4ccccc4O3)cc2O1 (stereo unspecified),0.0355µM,20µM,–,–
O=C(Nc1ccccc1N1CCOCC1)c1cc(Br)c(Br)s1,–,·,–,·
Nc1nnc(CCS(=O)(=O)c2ccc(Cl)cc2)s1,–,–,–,?
Cc1ccc(C2CC(c3cccc(Br)c3)Nc3nnnn32)cc1 (stereo unspecified),17.8µM,–,–,?
O=C1C=C(c2cccs2)CC(c2cccs2)C1n1cnc([N+](=O)[O-])c1 (stereo unspecified),28µM,–,?,–
SMILES,ALDH1A1 inh,HPGD block,JMJD2E inh,PNC assembly inh
Cc1ccc(NC(=O)CNCCCN2CCOCC2)cc1S(=O)(=O)N1CCCCC1,?,·,–,·
Cc1cc(C)cc(NC(=O)N2CCCN(Cc3c(F)cccc3Cl)CC2)c1,–,·,–,·
O=C(c1cc(-c2ccc(Cl)cc2)on1)N1CCOCC1,–,–,–,?
Cc1c(C(=O)N2CCCCC2C)sc2ncnc(N3CCc4ccccc4C3)c12 (stereo unspecified),7.9µM,·,–,·
CCCn1c(C)nc2c(NC3CCN(Cc4ccccc4)CC3)nc(C)nc21,–,–,–,·
CCOc1ccc(NC(=O)CSc2nc3cccnc3n2CC)cc1,–,–,–,–
CC(C)N(CCNC(=O)c1ccc(Cc2nc3ccccc3[nH]2)cc1)C(C)C,?,–,·,·
N/C(=N\OC(=O)c1ccc(Cl)cc1Cl)c1ccc(Cl)cc1,–,5µM,–,–
Cc1ccc2nc(C)cc(C(=O)OCC(=O)c3ccc(Cl)c([N+](=O)[O-])c3)c2c1,20µM,–,–,–
COCCNC(=O)c1ccc(N(C)S(=O)(=O)c2ccc(OC)c(OC)c2)cc1,–,6.3µM,–,–
CC(N)CCCP(=O)(O)O (stereo unspecified),–,·,·,·
O=C1CC(c2ccccc2)CC(O)=C1C=NCCN1CCN(C(=O)Nc2ccccc2)CC1 (stereo unspecified),–,–,–,–
CCOC(=O)NC(N(O)c1cccc(Cl)c1)C(Cl)(Cl)Cl (stereo unspecified),8.9µM,·,–,·
Oc1ccc(-c2n[nH]c(=S)n2Cc2ccccc2)cc1,20µM,?,?,–
CCN1CCN(S(=O)(=O)c2cccc([N+](=O)[O-])c2)CC1,–,–,–,?
COc1ccc(N(CC(=O)NCCSC2CCCCC2)S(C)(=O)=O)c(OC)c1,14µM,22µM,–,?
O=C(Nc1ccc(Cl)cc1)Nc1ccccc1Sc1ncc([N+](=O)[O-])s1,·,·,–,·
CC(C)CCCC(C)C1CCC2C3CC=C4CC(=O)CC[C@@]4(C)C3CC[C@@]12C (stereo partly specified),–,–,–,·
O=C(c1ccco1)N1CCC2(CCCN(Cc3ccncc3)C2)CC1,?,–,·,·
NS(=O)(=O)c1ccc(NC(=O)COC(=O)CCc2ccc(S(=O)(=O)N3CCOCC3)cc2)cc1,?,·,–,·
CCOc1ccccc1NC(=O)NC(C)c1ccncc1 (stereo unspecified),–,·,–,·
CC(=O)OCC(=O)[C@]1(O)C(OC(C)=O)CC2C3CCC4=CC(=O)C=C[C@@]4(C)[C@]3(F)C(O)C[C@]21C (stereo partly specified),–,–,–,·
Cc1ccc(-n2c(SCC(N)=O)nc3c([nH]c4ccccc43)c2=O)cc1,11µM,–,–,?
CCOc1cc(NC(=O)C2CCCO2)c(OCC)cc1NC(C)=O (stereo unspecified),?,–,–,-94
COc1ccc(C(=O)C2CCCN(C(=O)c3noc4c3CCCC4)C2)cc1F (stereo unspecified),3.55µM,·,–,·
SMILES,ALDH1A1 inh,HPGD block,JMJD2E inh,PNC assembly inh
COCC(=O)N1CCC2(CC1)CN(C(=O)Nc1cccc(C#N)c1)C2,–,–,·,·
Cc1nn(-c2ccccc2)c(C)c1/C=N/n1c(-c2ccc(C(C)(C)C)cc2)n[nH]c1=S,–,?,–,–
CSc1ncccc1C(=O)OCc1ccccc1,–,–,–,–
O=C(N/N=C/C1CC2CCC1C2)c1c[nH]c2ccccc12 (stereo unspecified),14µM,·,–,·
O=C(c1ccccc1Cl)N1CCCC(c2nc3c(nnn3Cc3ccccc3)c(=O)[nH]2)C1 (stereo unspecified),–,16µM,–,–
N#CC1=C(N)NC(SCc2ccccc2)=C(C#N)C12CCCC2,25.1µM,?,–,-113.4
O=C1C2C3c4ccccc4C(c4ccccc43)C2c2nc3ccccc3n21 (stereo unspecified),–,–,–,-100
Oc1ccccc1-c1cc(-c2cccc(F)c2)n[nH]1,–,–,–,?
O=C(c1ccccc1)N1CCC(c2nc3c(nnn3Cc3ccco3)c(=O)[nH]2)CC1,–,14µM,–,–
COc1ccc(OC)c(NC(=O)CSc2nnc(C3CCCCC3)n2-c2ccccc2)c1,?,–,–,?
CC(CCCC(C)(C)O)CC1C2=C(CCCC2=O)OC2=C1C(=O)CCC2 (stereo unspecified),–,·,?,·
CCOC(=O)c1ccc2c(c1)C(=O)N(C1CCCCC1)C2=O,22.4µM,–,–,–
Cc1cc2oc(=O)cc(Cn3ccnc3)c2cc1C,–,–,?,–
